Source: US20220289795, “EFFICIENT METHOD FOR PREPARING PPR PROTEIN AND USE OF THE SAME” (EditForce, Inc., published 2022)

Target: T1, NL_v2_PPR14 (Artificial Sequence)
T1 chain: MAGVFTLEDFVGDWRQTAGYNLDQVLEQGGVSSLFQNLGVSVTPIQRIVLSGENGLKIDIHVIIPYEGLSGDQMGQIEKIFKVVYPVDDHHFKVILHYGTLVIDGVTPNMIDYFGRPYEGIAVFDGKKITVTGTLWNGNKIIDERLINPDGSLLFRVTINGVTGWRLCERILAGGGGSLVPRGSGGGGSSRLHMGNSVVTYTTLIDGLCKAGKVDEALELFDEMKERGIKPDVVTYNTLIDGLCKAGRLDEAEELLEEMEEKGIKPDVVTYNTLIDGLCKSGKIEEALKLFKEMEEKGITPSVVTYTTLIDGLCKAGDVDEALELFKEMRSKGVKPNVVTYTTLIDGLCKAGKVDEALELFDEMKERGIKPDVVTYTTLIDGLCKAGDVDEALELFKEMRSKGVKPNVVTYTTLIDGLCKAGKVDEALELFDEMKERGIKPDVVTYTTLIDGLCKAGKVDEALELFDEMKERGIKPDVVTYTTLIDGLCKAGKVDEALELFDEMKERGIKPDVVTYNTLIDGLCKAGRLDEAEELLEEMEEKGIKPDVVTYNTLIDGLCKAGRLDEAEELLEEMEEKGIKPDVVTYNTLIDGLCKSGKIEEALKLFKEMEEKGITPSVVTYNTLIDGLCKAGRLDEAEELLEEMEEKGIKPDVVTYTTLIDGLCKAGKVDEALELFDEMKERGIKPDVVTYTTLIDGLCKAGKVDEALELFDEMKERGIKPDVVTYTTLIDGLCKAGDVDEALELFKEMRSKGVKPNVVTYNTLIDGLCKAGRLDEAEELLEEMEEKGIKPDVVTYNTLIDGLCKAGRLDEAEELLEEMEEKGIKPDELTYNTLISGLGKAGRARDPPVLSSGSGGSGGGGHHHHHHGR
Assay: RPB-ELISA
Details: tags: N-terminal luciferase, C-terminal 6xHis; label: 5'-biotin; ssRNA
Procedure: RNA probes consisting of a designed 30-base sequence containing 18 bases of the target sequence and modified by biotinylation at the 5′ end (RNA_1, RNA_2, RNA_3, RNA_4, and RNA_5, SEQ ID NOS: 61 to 65) were synthesized (Grainer). To a streptavidin-coated plate (Thermo fisher), the 5′-end biotinylated RNA probes were added, reaction was allowed at room temperature for 30 minutes, and the plate was washed with a lysis buffer (20 mM Tris-HCl, pH 7.6, 150 mM NaCl, 5 mM MgCl₂, 0.5% NP-40, 1 mM DTT, 0.1% BSA). For background measurement, wells to which RNA was not added, but 100 μL of the lysis buffer, 1 μL of 100 mM DTT, and 1 μL of 40 unit/4 RNase inhibitor (Takara, 2313A) were added were also prepared. Then, 200 μL of a blocking buffer (20 mM Tris-HCl, pH 7.6, 150 mM NaCl, 5 mM MgCl₂, 0.5% NP-40, 1 mM DTT, 1% BSA) was added, and the plate surface was blocked at room temperature for 30 minutes. Then, 100 μL of E. coli lysate containing luciferase-fused PPR protein having a luminescence level of 1.5×10⁸ LU/μL was added to each well, and the binding reaction was allowed at room temperature for 30 minutes. The well was washed 5 times with 200 μL of a washing buffer (20 mM Tris-HCl, pH 7.6, 150 mM NaCl, 5 mM MgCl₂, 0.5% NP-40, 1 mM DTT). […] The background (luminescence signal value obtained with adding the PPR protein and without adding RNA) was subtracted from the luminescences of the samples to which a solution containing each RNA and PPR protein was added, and the obtained values were used as the binding powers between the PPR protein and RNA.
By using the v2 motif, PPR proteins for 23 kinds of target sequences (T_1 to T_3, and T_5 to T_24, SEQ ID NOS: […]) were prepared (NL_v2_PPR1 to 3, and NL_v2_PPR5 to 24, SEQ ID NOS: 56 to 58 and 70 to 88), and RPB-ELISA was used to analyze bindings of all the combinations. The experimental method was the same as that used in Example 3.

Row | Sequence | binding signal [log2 luminescence]
1 | GGUUAGAGAUACAGUGUG | 22
